# Article PMC11006913
# Experiments:
# Test in all cases: PBM; 200 nM protein, PBS
# Details in all cases: dsDNA, one strand shown
# HOXB9 [1] = biological target: HOXB9 (Homo sapiens, UniProt P17482 171-250, T197M)
# HOXA2 [2] = biological target: HOXA2 (Homo sapiens, UniProt O43364 129-215, R185T)
# HOXB9 [3] = biological target: HOXB9 (Homo sapiens, UniProt P17482 171-250)
# NKX2-6 = biological target: T1, NKX2-6 (Homo sapiens, UniProt A6NCS4 118-204, R150C)
# T1 sequence: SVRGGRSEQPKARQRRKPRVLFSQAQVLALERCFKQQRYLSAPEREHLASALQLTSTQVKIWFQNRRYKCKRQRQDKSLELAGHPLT
# MSX2 [4] = biological target: MSX2 (Homo sapiens, UniProt P35548 130-214, R199I)
# ALX3 [5] = biological target: ALX3 (Homo sapiens, UniProt O95076 139-225, N203Q)
# HOXA2 [6] = biological target: HOXA2 (Homo sapiens, UniProt O43364 129-215, R185K)
# MSX2 [7] = biological target: MSX2 (Homo sapiens, UniProt P35548 130-214)
# ALX3 [8] = biological target: ALX3 (Homo sapiens, UniProt O95076 139-225)
# ALX3 [9] = biological target: ALX3 (Homo sapiens, UniProt O95076 139-225, L168Q)
# HOXB9 [10] = biological target: HOXB9 (Homo sapiens, UniProt P17482 171-250, R186Q)
# ALX3 [11] = biological target: ALX3 (Homo sapiens, UniProt O95076 139-225, L168V)
# MSX2 [12] = biological target: MSX2 (Homo sapiens, UniProt P35548 130-214, F161Y)
# HOXA2 [13] = biological target: HOXA2 (Homo sapiens, UniProt O43364 129-215, Y150S)
# ALX3 [14] = biological target: ALX3 (Homo sapiens, UniProt O95076 139-225, N203S)
# HOXA2 [15] = biological target: HOXA2 (Homo sapiens, UniProt O43364 129-215)
# VAX1 [16] = biological target: VAX1 (Homo sapiens, UniProt Q5SQQ9 86-172)
# VAX1 [17] = biological target: VAX1 (Homo sapiens, UniProt Q5SQQ9 86-172, T142I)
# VAX1 [18] = biological target: VAX1 (Homo sapiens, UniProt Q5SQQ9 86-172, K157R)
# PITX2 = PITX2 (Homo sapiens, UniProt Q99697 72-157)
# MSX2 (Homo sapiens, UniProt P35548 130-214), sequence (P35548 130-214): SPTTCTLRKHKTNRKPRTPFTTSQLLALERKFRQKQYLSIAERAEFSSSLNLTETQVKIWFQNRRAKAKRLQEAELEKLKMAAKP
# MSX2 (Homo sapiens, UniProt P35548 130-214, R199I), sequence (P35548 130-214 R199I): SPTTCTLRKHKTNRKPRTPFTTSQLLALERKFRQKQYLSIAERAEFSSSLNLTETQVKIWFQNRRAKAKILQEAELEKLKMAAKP
# HOXB9 (Homo sapiens, UniProt P17482 171-250), sequence (P17482 171-250): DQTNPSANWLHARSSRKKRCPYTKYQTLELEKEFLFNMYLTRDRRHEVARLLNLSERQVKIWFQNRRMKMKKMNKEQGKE
# MSX2 (Homo sapiens, UniProt P35548 130-214, F161Y), sequence (P35548 130-214 F161Y): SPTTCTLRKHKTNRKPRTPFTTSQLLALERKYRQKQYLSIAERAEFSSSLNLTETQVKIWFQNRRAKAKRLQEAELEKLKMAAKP
# HOXB9 (Homo sapiens, UniProt P17482 171-250, T197M), sequence (P17482 171-250 T197M): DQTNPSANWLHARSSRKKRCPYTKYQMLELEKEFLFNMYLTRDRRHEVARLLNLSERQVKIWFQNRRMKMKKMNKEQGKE
# HOXB9 (Homo sapiens, UniProt P17482 171-250, R186Q), sequence (P17482 171-250 R186Q): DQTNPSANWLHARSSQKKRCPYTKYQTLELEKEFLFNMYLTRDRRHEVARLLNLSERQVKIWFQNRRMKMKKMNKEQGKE
# HOXA2 (Homo sapiens, UniProt O43364 129-215, R185K), sequence (O43364 129-215 R185K): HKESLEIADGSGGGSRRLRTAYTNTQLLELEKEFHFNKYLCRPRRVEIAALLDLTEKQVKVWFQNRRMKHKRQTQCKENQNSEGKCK
# HOXA2 (Homo sapiens, UniProt O43364 129-215, Y150S), sequence (O43364 129-215 Y150S): as the sequence (O43364 129-215 R185K) above, with Y22S, K57R counted along it
# HOXA2 (Homo sapiens, UniProt O43364 129-215), sequence (O43364 129-215): as the sequence (O43364 129-215 R185K) above, with K57R counted along it
# HOXA2 (Homo sapiens, UniProt O43364 129-215, R185T), sequence (O43364 129-215 R185T): as the sequence (O43364 129-215 R185K) above, with K57T counted along it
# VAX1 (Homo sapiens, UniProt Q5SQQ9 86-172, T142I), sequence (Q5SQQ9 86-172 T142I): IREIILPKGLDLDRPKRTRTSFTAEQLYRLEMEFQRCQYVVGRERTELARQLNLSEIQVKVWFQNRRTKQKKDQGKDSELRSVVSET
# VAX1 (Homo sapiens, UniProt Q5SQQ9 86-172), sequence (Q5SQQ9 86-172): as the sequence (Q5SQQ9 86-172 T142I) above, with I57T counted along it
# VAX1 (Homo sapiens, UniProt Q5SQQ9 86-172, K157R), sequence (Q5SQQ9 86-172 K157R): as the sequence (Q5SQQ9 86-172 T142I) above, with I57T, K72R counted along it
# ALX3 (Homo sapiens, UniProt O95076 139-225, N203S), sequence (O95076 139-225 N203S): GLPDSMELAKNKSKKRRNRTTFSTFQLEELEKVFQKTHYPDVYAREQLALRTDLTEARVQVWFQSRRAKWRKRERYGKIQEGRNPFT
# ALX3 (Homo sapiens, UniProt O95076 139-225, L168Q), sequence (O95076 139-225 L168Q): as the sequence (O95076 139-225 N203S) above, with L30Q, S65N counted along it
# ALX3 (Homo sapiens, UniProt O95076 139-225), sequence (O95076 139-225): as the sequence (O95076 139-225 N203S) above, with S65N counted along it
# ALX3 (Homo sapiens, UniProt O95076 139-225, N203Q), sequence (O95076 139-225 N203Q): as the sequence (O95076 139-225 N203S) above, with S65Q counted along it
# ALX3 (Homo sapiens, UniProt O95076 139-225, L168V), sequence (O95076 139-225 L168V): as the sequence (O95076 139-225 N203S) above, with L30V, S65N counted along it
sequence,measurement,setting,value
GCGCGGCA,binding signal,HOXB9 [1],"8.49 upbm affinity estimate (log intensity, higher = more binding, comparable within an allelic series)"
same,binding signal,HOXA2 [2],"7.06 upbm affinity estimate (log intensity, higher = more binding, comparable within an allelic series)"
same,binding signal,HOXB9 [3],"8.54 upbm affinity estimate (log intensity, higher = more binding, comparable within an allelic series)"
same,binding signal,NKX2-6,"9.57 upbm affinity estimate (log intensity, higher = more binding, comparable within an allelic series)"
same,binding signal,MSX2 [4],"9.56 upbm affinity estimate (log intensity, higher = more binding, comparable within an allelic series)"
same,binding signal,ALX3 [5],"7.82 upbm affinity estimate (log intensity, higher = more binding, comparable within an allelic series)"
same,binding signal,HOXA2 [6],"10.3 upbm affinity estimate (log intensity, higher = more binding, comparable within an allelic series)"
same,binding signal,MSX2 [7],"9.62 upbm affinity estimate (log intensity, higher = more binding, comparable within an allelic series)"
same,binding signal,ALX3 [8],"7.75 upbm affinity estimate (log intensity, higher = more binding, comparable within an allelic series)"
same,binding signal,ALX3 [9],"7.66 upbm affinity estimate (log intensity, higher = more binding, comparable within an allelic series)"
same,binding signal,HOXB9 [10],"8.56 upbm affinity estimate (log intensity, higher = more binding, comparable within an allelic series)"
same,binding signal,ALX3 [11],"7.72 upbm affinity estimate (log intensity, higher = more binding, comparable within an allelic series)"
same,binding signal,MSX2 [12],"9.62 upbm affinity estimate (log intensity, higher = more binding, comparable within an allelic series)"
same,binding signal,HOXA2 [13],"10.4 upbm affinity estimate (log intensity, higher = more binding, comparable within an allelic series)"
same,binding signal,ALX3 [14],"7.83 upbm affinity estimate (log intensity, higher = more binding, comparable within an allelic series)"
same,binding signal,HOXA2 [15],"6.94 upbm affinity estimate (log intensity, higher = more binding, comparable within an allelic series)"
CGCCCAGA,binding signal,HOXB9 [1],"8.62 upbm affinity estimate (log intensity, higher = more binding, comparable within an allelic series)"
same,binding signal,HOXB9 [3],"8.59 upbm affinity estimate (log intensity, higher = more binding, comparable within an allelic series)"
same,binding signal,VAX1 [16],"7.13 upbm affinity estimate (log intensity, higher = more binding, comparable within an allelic series)"
same,binding signal,HOXB9 [10],"8.62 upbm affinity estimate (log intensity, higher = more binding, comparable within an allelic series)"
same,binding signal,VAX1 [17],"7.22 upbm affinity estimate (log intensity, higher = more binding, comparable within an allelic series)"
same,binding signal,VAX1 [18],"7.49 upbm affinity estimate (log intensity, higher = more binding, comparable within an allelic series)"
AAGCCACC,binding signal,HOXB9 [1],"8.58 upbm affinity estimate (log intensity, higher = more binding, comparable within an allelic series)"
same,binding signal,HOXB9 [3],"8.55 upbm affinity estimate (log intensity, higher = more binding, comparable within an allelic series)"
same,binding signal,HOXB9 [10],"8.63 upbm affinity estimate (log intensity, higher = more binding, comparable within an allelic series)"
CGAAGGAC,binding signal,HOXB9 [1],"8.68 upbm affinity estimate (log intensity, higher = more binding, comparable within an allelic series)"
same,binding signal,HOXB9 [3],"8.57 upbm affinity estimate (log intensity, higher = more binding, comparable within an allelic series)"
same,binding signal,HOXB9 [10],"8.58 upbm affinity estimate (log intensity, higher = more binding, comparable within an allelic series)"
CGCCGGAC,binding signal,HOXB9 [1],"8.48 upbm affinity estimate (log intensity, higher = more binding, comparable within an allelic series)"
same,binding signal,HOXA2 [2],"7.23 upbm affinity estimate (log intensity, higher = more binding, comparable within an allelic series)"
same,binding signal,HOXB9 [3],"8.46 upbm affinity estimate (log intensity, higher = more binding, comparable within an allelic series)"
same,binding signal,HOXA2 [6],"10.4 upbm affinity estimate (log intensity, higher = more binding, comparable within an allelic series)"
same,binding signal,HOXB9 [10],"8.52 upbm affinity estimate (log intensity, higher = more binding, comparable within an allelic series)"
same,binding signal,HOXA2 [13],"10.4 upbm affinity estimate (log intensity, higher = more binding, comparable within an allelic series)"
same,binding signal,HOXA2 [15],"7.32 upbm affinity estimate (log intensity, higher = more binding, comparable within an allelic series)"
CCTGCTCG,binding signal,HOXB9 [1],"8.58 upbm affinity estimate (log intensity, higher = more binding, comparable within an allelic series)"
same,binding signal,HOXB9 [3],"8.34 upbm affinity estimate (log intensity, higher = more binding, comparable within an allelic series)"
same,binding signal,MSX2 [4],"9.56 upbm affinity estimate (log intensity, higher = more binding, comparable within an allelic series)"
same,binding signal,MSX2 [7],"9.58 upbm affinity estimate (log intensity, higher = more binding, comparable within an allelic series)"
same,binding signal,HOXB9 [10],"8.42 upbm affinity estimate (log intensity, higher = more binding, comparable within an allelic series)"
same,binding signal,MSX2 [12],"9.61 upbm affinity estimate (log intensity, higher = more binding, comparable within an allelic series)"
GGAGCTAC,binding signal,HOXB9 [1],"8.61 upbm affinity estimate (log intensity, higher = more binding, comparable within an allelic series)"
same,binding signal,HOXB9 [3],"8.26 upbm affinity estimate (log intensity, higher = more binding, comparable within an allelic series)"
same,binding signal,HOXB9 [10],"8.53 upbm affinity estimate (log intensity, higher = more binding, comparable within an allelic series)"
CTTGGGCC,binding signal,HOXB9 [1],"8.42 upbm affinity estimate (log intensity, higher = more binding, comparable within an allelic series)"
same,binding signal,HOXB9 [3],"8.37 upbm affinity estimate (log intensity, higher = more binding, comparable within an allelic series)"
same,binding signal,VAX1 [16],"6.94 upbm affinity estimate (log intensity, higher = more binding, comparable within an allelic series)"
same,binding signal,HOXB9 [10],"8.33 upbm affinity estimate (log intensity, higher = more binding, comparable within an allelic series)"
same,binding signal,VAX1 [17],"7.04 upbm affinity estimate (log intensity, higher = more binding, comparable within an allelic series)"
same,binding signal,VAX1 [18],"6.93 upbm affinity estimate (log intensity, higher = more binding, comparable within an allelic series)"
CTGGCGTC,binding signal,HOXB9 [1],"8.43 upbm affinity estimate (log intensity, higher = more binding, comparable within an allelic series)"
same,binding signal,HOXB9 [3],"8.27 upbm affinity estimate (log intensity, higher = more binding, comparable within an allelic series)"
same,binding signal,MSX2 [4],"9.45 upbm affinity estimate (log intensity, higher = more binding, comparable within an allelic series)"
same,binding signal,MSX2 [7],"9.51 upbm affinity estimate (log intensity, higher = more binding, comparable within an allelic series)"
same,binding signal,HOXB9 [10],"8.34 upbm affinity estimate (log intensity, higher = more binding, comparable within an allelic series)"
same,binding signal,MSX2 [12],"9.44 upbm affinity estimate (log intensity, higher = more binding, comparable within an allelic series)"
CCCGCAAG,binding signal,HOXB9 [1],"8.42 upbm affinity estimate (log intensity, higher = more binding, comparable within an allelic series)"
same,binding signal,HOXB9 [3],"8.44 upbm affinity estimate (log intensity, higher = more binding, comparable within an allelic series)"
same,binding signal,PITX2,"7.91 upbm affinity estimate (log intensity, higher = more binding, comparable within an allelic series)"
same,binding signal,HOXB9 [10],"8.51 upbm affinity estimate (log intensity, higher = more binding, comparable within an allelic series)"
CCTATAAG,binding signal,HOXB9 [1],"9.17 upbm affinity estimate (log intensity, higher = more binding, comparable within an allelic series)"
same,binding signal,HOXB9 [3],"9.71 upbm affinity estimate (log intensity, higher = more binding, comparable within an allelic series)"
CGGGCAAC,binding signal,HOXB9 [1],"8.62 upbm affinity estimate (log intensity, higher = more binding, comparable within an allelic series)"
same,binding signal,HOXB9 [3],"8.62 upbm affinity estimate (log intensity, higher = more binding, comparable within an allelic series)"
same,binding signal,PITX2,"7.85 upbm affinity estimate (log intensity, higher = more binding, comparable within an allelic series)"
same,binding signal,HOXB9 [10],"8.68 upbm affinity estimate (log intensity, higher = more binding, comparable within an allelic series)"
CAGGGGCC,binding signal,HOXB9 [1],"8.21 upbm affinity estimate (log intensity, higher = more binding, comparable within an allelic series)"
same,binding signal,HOXB9 [3],"8.25 upbm affinity estimate (log intensity, higher = more binding, comparable within an allelic series)"
same,binding signal,HOXB9 [10],"8.25 upbm affinity estimate (log intensity, higher = more binding, comparable within an allelic series)"
CTTGGCGC,binding signal,HOXB9 [1],"8.47 upbm affinity estimate (log intensity, higher = more binding, comparable within an allelic series)"
same,binding signal,HOXB9 [3],"8.24 upbm affinity estimate (log intensity, higher = more binding, comparable within an allelic series)"
same,binding signal,PITX2,"7.94 upbm affinity estimate (log intensity, higher = more binding, comparable within an allelic series)"
same,binding signal,HOXB9 [10],"8.21 upbm affinity estimate (log intensity, higher = more binding, comparable within an allelic series)"
ACACCCAG,binding signal,HOXB9 [1],"8.69 upbm affinity estimate (log intensity, higher = more binding, comparable within an allelic series)"
same,binding signal,HOXB9 [3],"8.47 upbm affinity estimate (log intensity, higher = more binding, comparable within an allelic series)"
same,binding signal,HOXB9 [10],"8.52 upbm affinity estimate (log intensity, higher = more binding, comparable within an allelic series)"
